Data on 26 sequences can be found in paper PMC11006913.

Common to all, as to experiment: PBM; 200 nM protein, PBS
Common to all, as to details: dsDNA, one strand shown

Assay [1] deals with HOXD13 (Homo sapiens, UniProt P35453 263-343, T313R).
The target in assay [2] is HOXD13 (Homo sapiens, UniProt P35453 263-343).
The next assay addresses HOXC10 (Homo sapiens, UniProt Q9NYD6 254-340, K271E).
Assay [3] addresses HOXD13 (Homo sapiens, UniProt P35453 263-343, T313A).

Sequence of HOXD13 (Homo sapiens, UniProt P35453 263-343, T313R) (P35453 263-343 T313R): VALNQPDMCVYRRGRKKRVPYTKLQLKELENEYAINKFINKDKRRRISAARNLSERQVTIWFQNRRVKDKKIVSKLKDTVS
Sequence of HOXD13 (Homo sapiens, UniProt P35453 263-343) (P35453 263-343): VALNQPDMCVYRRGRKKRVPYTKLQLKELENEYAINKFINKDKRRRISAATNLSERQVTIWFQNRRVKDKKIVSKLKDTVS
Sequence of HOXD13 (Homo sapiens, UniProt P35453 263-343, T313A) (P35453 263-343 T313A): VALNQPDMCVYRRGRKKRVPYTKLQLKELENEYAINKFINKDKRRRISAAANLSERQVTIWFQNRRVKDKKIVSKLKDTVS
Sequence of HOXC10 (Q9NYD6 254-340 K271E): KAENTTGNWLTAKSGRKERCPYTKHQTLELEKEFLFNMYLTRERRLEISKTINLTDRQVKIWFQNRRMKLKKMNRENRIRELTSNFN

Consider TCCATAAA, for which the binding signal in the assay with HOXD13 [1] is 10.7 upbm affinity estimate (log intensity, higher = more binding, comparable within an allelic series); with HOXD13 [2], 11.9 upbm affinity estimate (log intensity, higher = more binding, comparable within an allelic series); in the assay with HOXC10, 11.4 upbm affinity estimate (log intensity, higher = more binding, comparable within an allelic series); with HOXD13 [3], 11.7 upbm affinity estimate (log intensity, higher = more binding, comparable within an allelic series).

As to AGTTTATA, the binding signal in the assay with HOXD13 [1] is 10.7 upbm affinity estimate (log intensity, higher = more binding, comparable within an allelic series); in the assay with HOXD13 [2], 11.9 upbm affinity estimate (log intensity, higher = more binding, comparable within an allelic series); in the assay with HOXD13 [3], 11.6 upbm affinity estimate (log intensity, higher = more binding, comparable within an allelic series).

With GTTTTATA, the binding signal was 10.8 upbm affinity estimate (log intensity, higher = more binding, comparable within an allelic series) in the assay with HOXD13 [1]; 11.8 upbm affinity estimate (log intensity, higher = more binding, comparable within an allelic series) in the assay with HOXD13 [2]; 11.6 upbm affinity estimate (log intensity, higher = more binding, comparable within an allelic series) with HOXD13 [3].

With CGCACAGC, the binding signal in the assay with HOXD13 [1] was 9.44 upbm affinity estimate (log intensity, higher = more binding, comparable within an allelic series); with HOXD13 [2] it was 9.48 upbm affinity estimate (log intensity, higher = more binding, comparable within an allelic series); with HOXD13 [3], 9.53 upbm affinity estimate (log intensity, higher = more binding, comparable within an allelic series).

With CCTACCCC, the binding signal in the assay with HOXD13 [1] is 9.51 upbm affinity estimate (log intensity, higher = more binding, comparable within an allelic series); with HOXD13 [2], 9.51 upbm affinity estimate (log intensity, higher = more binding, comparable within an allelic series); with HOXD13 [3], 9.59 upbm affinity estimate (log intensity, higher = more binding, comparable within an allelic series).

As to CCAGTCCG, the binding signal with HOXD13 [1] is 9.56 upbm affinity estimate (log intensity, higher = more binding, comparable within an allelic series); with HOXD13 [2], 9.53 upbm affinity estimate (log intensity, higher = more binding, comparable within an allelic series); in the assay with HOXD13 [3] it was 9.68 upbm affinity estimate (log intensity, higher = more binding, comparable within an allelic series).

In the case of GTTGTAAA, the binding signal with HOXD13 [1] was 10.6 upbm affinity estimate (log intensity, higher = more binding, comparable within an allelic series); with HOXD13 [2], 11.8 upbm affinity estimate (log intensity, higher = more binding, comparable within an allelic series); in the assay with HOXD13 [3], 11.7 upbm affinity estimate (log intensity, higher = more binding, comparable within an allelic series).

Take CTACGTAG: the binding signal with HOXD13 [1] is 9.84 upbm affinity estimate (log intensity, higher = more binding, comparable within an allelic series); with HOXD13 [2] it was 9.97 upbm affinity estimate (log intensity, higher = more binding, comparable within an allelic series); in the assay with HOXD13 [3], 9.71 upbm affinity estimate (log intensity, higher = more binding, comparable within an allelic series).

For the sequence GAGCCCAC, the binding signal with HOXD13 [1] was 9.49 upbm affinity estimate (log intensity, higher = more binding, comparable within an allelic series); with HOXD13 [2] it was 9.6 upbm affinity estimate (log intensity, higher = more binding, comparable within an allelic series); with HOXD13 [3] it was 9.72 upbm affinity estimate (log intensity, higher = more binding, comparable within an allelic series).

In the case of CCAGTAAA, the binding signal is 10.4 upbm affinity estimate (log intensity, higher = more binding, comparable within an allelic series) in the assay with HOXD13 [1]; 11.5 upbm affinity estimate (log intensity, higher = more binding, comparable within an allelic series) with HOXD13 [2]; 11.2 upbm affinity estimate (log intensity, higher = more binding, comparable within an allelic series) with HOXD13 [3].

As to CATCTTAA, the binding signal with HOXD13 [1] is 10.1 upbm affinity estimate (log intensity, higher = more binding, comparable within an allelic series); with HOXD13 [2], 10.5 upbm affinity estimate (log intensity, higher = more binding, comparable within an allelic series).

GGCCCGAA: the binding signal with HOXD13 [1] is 9.5 upbm affinity estimate (log intensity, higher = more binding, comparable within an allelic series); with HOXD13 [2] it was 9.42 upbm affinity estimate (log intensity, higher = more binding, comparable within an allelic series); with HOXD13 [3], 9.59 upbm affinity estimate (log intensity, higher = more binding, comparable within an allelic series).

CCTATTAA: the binding signal in the assay with HOXD13 [1] is 11 upbm affinity estimate (log intensity, higher = more binding, comparable within an allelic series); in the assay with HOXD13 [2] it was 12.1 upbm affinity estimate (log intensity, higher = more binding, comparable within an allelic series); with HOXD13 [3], 11.9 upbm affinity estimate (log intensity, higher = more binding, comparable within an allelic series).

CGCGATGC: the binding signal with HOXD13 [1] is 9.5 upbm affinity estimate (log intensity, higher = more binding, comparable within an allelic series); with HOXD13 [2], 9.5 upbm affinity estimate (log intensity, higher = more binding, comparable within an allelic series); with HOXD13 [3], 9.65 upbm affinity estimate (log intensity, higher = more binding, comparable within an allelic series).

Consider GCACCGGA, for which the binding signal in the assay with HOXD13 [1] was 9.55 upbm affinity estimate (log intensity, higher = more binding, comparable within an allelic series); with HOXD13 [2], 9.43 upbm affinity estimate (log intensity, higher = more binding, comparable within an allelic series); with HOXD13 [3], 9.61 upbm affinity estimate (log intensity, higher = more binding, comparable within an allelic series).

Regarding GAAGGCCC, the binding signal with HOXD13 [1] is 9.62 upbm affinity estimate (log intensity, higher = more binding, comparable within an allelic series); with HOXD13 [2] it was 9.68 upbm affinity estimate (log intensity, higher = more binding, comparable within an allelic series); with HOXD13 [3] it was 9.79 upbm affinity estimate (log intensity, higher = more binding, comparable within an allelic series).

In the case of CCGCCCTC, the binding signal with HOXD13 [1] was 9.56 upbm affinity estimate (log intensity, higher = more binding, comparable within an allelic series); with HOXD13 [2], 9.65 upbm affinity estimate (log intensity, higher = more binding, comparable within an allelic series); with HOXD13 [3], 9.66 upbm affinity estimate (log intensity, higher = more binding, comparable within an allelic series).

Regarding GAGGGGCC, the binding signal in the assay with HOXD13 [1] is 9.41 upbm affinity estimate (log intensity, higher = more binding, comparable within an allelic series); in the assay with HOXD13 [2] it was 9.46 upbm affinity estimate (log intensity, higher = more binding, comparable within an allelic series); in the assay with HOXD13 [3], 9.41 upbm affinity estimate (log intensity, higher = more binding, comparable within an allelic series).

As to TCTCGTAA, the binding signal with HOXD13 [1] is 10.5 upbm affinity estimate (log intensity, higher = more binding, comparable within an allelic series); in the assay with HOXD13 [2] it was 11.8 upbm affinity estimate (log intensity, higher = more binding, comparable within an allelic series); with HOXD13 [3], 11.6 upbm affinity estimate (log intensity, higher = more binding, comparable within an allelic series).

As for CCTGAAGG, the binding signal with HOXD13 [1] was 9.53 upbm affinity estimate (log intensity, higher = more binding, comparable within an allelic series); with HOXD13 [2] it was 9.53 upbm affinity estimate (log intensity, higher = more binding, comparable within an allelic series); in the assay with HOXD13 [3], 9.6 upbm affinity estimate (log intensity, higher = more binding, comparable within an allelic series).

For the sequence CATCGGGG, the binding signal is 9.56 upbm affinity estimate (log intensity, higher = more binding, comparable within an allelic series) in the assay with HOXD13 [1]; 9.66 upbm affinity estimate (log intensity, higher = more binding, comparable within an allelic series) in the assay with HOXD13 [2]; 9.72 upbm affinity estimate (log intensity, higher = more binding, comparable within an allelic series) in the assay with HOXD13 [3].

On to GCAAGACC, for which the binding signal was 9.62 upbm affinity estimate (log intensity, higher = more binding, comparable within an allelic series) in the assay with HOXD13 [1]; 9.57 upbm affinity estimate (log intensity, higher = more binding, comparable within an allelic series) in the assay with HOXD13 [2]; 9.69 upbm affinity estimate (log intensity, higher = more binding, comparable within an allelic series) with HOXD13 [3].

CTTGTAAA: the binding signal with HOXD13 [1] is 10.9 upbm affinity estimate (log intensity, higher = more binding, comparable within an allelic series); with HOXD13 [2], 12.3 upbm affinity estimate (log intensity, higher = more binding, comparable within an allelic series); with HOXD13 [3], 11.9 upbm affinity estimate (log intensity, higher = more binding, comparable within an allelic series).

On to CGCCCGCG, for which the binding signal with HOXD13 [1] is 9.5 upbm affinity estimate (log intensity, higher = more binding, comparable within an allelic series); in the assay with HOXD13 [2] it was 9.42 upbm affinity estimate (log intensity, higher = more binding, comparable within an allelic series); with HOXD13 [3], 9.59 upbm affinity estimate (log intensity, higher = more binding, comparable within an allelic series).

Take CCGCGCTC: the binding signal in the assay with HOXD13 [1] was 9.52 upbm affinity estimate (log intensity, higher = more binding, comparable within an allelic series); in the assay with HOXD13 [2], 9.5 upbm affinity estimate (log intensity, higher = more binding, comparable within an allelic series); with HOXD13 [3], 9.47 upbm affinity estimate (log intensity, higher = more binding, comparable within an allelic series).

On to GGGAGAAC, for which the binding signal with HOXD13 [1] is 9.51 upbm affinity estimate (log intensity, higher = more binding, comparable within an allelic series); in the assay with HOXD13 [2], 9.63 upbm affinity estimate (log intensity, higher = more binding, comparable within an allelic series); in the assay with HOXD13 [3], 9.68 upbm affinity estimate (log intensity, higher = more binding, comparable within an allelic series).
